# Bioassay records (PubChem)
# Most compounds without a hit are left out; they make up all but 21% or so of the library.
# MRP reversal = MRP-mediated drug resistance reversal; H69AR cells + 2 uM doxorubicin, CellTiter-Glo, 72 h; differential viability (reversal), % at 10 µM; AID 602; 85,000 tested, 0.04% active;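 active = viability drop by adding the cancer drug above about 55%, with treated viability meeting a 40% cutoff, limit read from the data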;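 note: viability without doxorubicin minus viability with 2 µM doxorubicin for each compound; larger differential means the compound sensitizes cells more to doxorubicin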
# MRP1 act = activators of MRP-1; viability increase, % at 10 µM; H69AR cells + doxorubicin, viability rescue, CellTiter-Glo; 140,000 tested, 0.61% active; AID 799;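 active = viability gain under doxorubicin at or above a set limit, the compound median plus 3 SD, cut at about 4.7% in these data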;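 note: MRP-1 overexpressing cells given doxorubicin 25 µM after compound pretreatment; 18-22 h compound pretreatment then 72 h with doxorubicin before readout; 0% = doxorubicin-only wells and 100% = vehicle-treated cells without doxorubicin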
# CYP2C9 inhib = blocks human cytochrome P450 2C9. CYP2C9 Supersomes, luciferin-H conversion, luminescence. 96,000 tested, 20% active. inhibition, % at 5 µM;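 active = blocking of liver enzyme CYP2C9 beyond about 50% at 5 µM, limit read from the data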
# Target sequence (P11712 whole entry, looked up): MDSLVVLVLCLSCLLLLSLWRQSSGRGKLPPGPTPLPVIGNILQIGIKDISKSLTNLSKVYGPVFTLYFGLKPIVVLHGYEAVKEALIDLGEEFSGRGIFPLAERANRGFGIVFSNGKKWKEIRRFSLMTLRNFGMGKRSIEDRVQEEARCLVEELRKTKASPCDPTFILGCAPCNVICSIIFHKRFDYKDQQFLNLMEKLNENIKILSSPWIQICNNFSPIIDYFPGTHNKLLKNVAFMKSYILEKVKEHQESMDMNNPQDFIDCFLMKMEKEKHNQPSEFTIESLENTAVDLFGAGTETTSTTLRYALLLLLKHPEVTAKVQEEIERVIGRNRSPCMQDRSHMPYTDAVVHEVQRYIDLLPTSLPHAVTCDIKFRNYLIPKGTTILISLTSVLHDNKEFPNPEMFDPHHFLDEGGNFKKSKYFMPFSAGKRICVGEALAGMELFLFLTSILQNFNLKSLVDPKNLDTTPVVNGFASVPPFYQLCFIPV
# CYP2C19 inhib = human CYP2C19 inhibition | AID 778 | inhibition, % at 5 µM | CYP2C19 Supersomes, luciferin-H EGE luminescence, 30 min | 96,000 tested, 21% active | P33261;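 active = CYP2C19 inhibition above a set limit at 5 µM in the primary screen, cut at about 50% in these data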;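 note: plate controls were negative control wells for no effect and 2.5 mM tranylcypromine positive control for full effect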
# CYP2C19 act = increases human CYP2C19 enzyme activity | recombinant CYP2C19, luciferin-H EGE luminescence; stronger effect = higher value; 0 = fully inhibited enzyme, 1 = untreated enzyme | activation factor at 5 µM | 96,000 tested, under 10 active;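 active = activation factor of at least 2 at 5 µM in the primary screen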;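 note: 0 = wells with 2.5 mM tranylcypromine and 1 = vehicle-only wells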
# CYP2C9 activ = increases human cytochrome P450 2C9 activity | P11712 | recombinant CYP2C9, luciferin-H conversion, luminescence; stronger effect = higher value; factor 1 = untreated enzyme, 0 = blocked | activation factor at 5 µM | 96,000 tested, 1.4% active | AID 1024;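 active = activation factor of 2 or more for CYP2C9 at a 5 µM dose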;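 note: 0 = sulfaphenazole-blocked wells and 1 = vehicle-only wells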
# An asterisk follows results filed as active; · = no result given.
SMILES,MRP reversal,MRP1 act,CYP2C9 inhib,CYP2C19 inhib,CYP2C19 act,CYP2C9 activ
O=C1c2ccccc2C(=O)N1CCc1nc(-c2ccc(Cl)cc2)no1,3,2,29,22,0.8,0.7
COC(=O)CSc1nnc(CNC(=O)Cc2ccccc2)n1-c1ccccc1OC,-7,-4,-12,-11,1.1,1.1
CCCCN1c2cc(C)c(O)cc2C(C(=O)OCC)C1C (stereo not given),19,-2,50,59*,0.4,0.5
CCN1C=C(Cc2ccccc2C)C2=C(C1)C(c1ccccc1C)C(C#N)=C(N)O2 (stereo not given),·,-7,99*,85*,0.1,0
CCOCCCNC(=O)Cn1cc2c(n1)CCCCC2,·,-1,1,35,0.6,1
C=CCn1c(SCC(=O)NCCOC)nnc1-c1cc2c(s1)CCC(CC)C2 (stereo not given),·,-2,·,·,·,·
COc1ccc(CCn2c(SCC(=O)Nc3cc(C)on3)nc3ccsc3c2=O)cc1OC,-9,-4,60*,54*,0.5,0.4
Cc1oc2c(c1C(=O)Nc1cccc3ccccc13)CCCC2,-11,1,81*,85*,0.2,0.2
CCc1ccc(OC)c(S(=O)(=O)Nc2ccccc2C)c1,-6,-2,73*,34,0.7,0.3
S=C(NCc1cccnc1)Nc1cccc(Cl)c1,·,-2,66*,73*,0.3,0.3
CC(C)(C)C(=O)Nc1ccnc(-c2cccnc2)n1,·,0,59*,83*,0.2,0.4
CCn1c(-c2ccc3[nH]c(C)c(C)c3c2)n[nH]c1=S,9,-1,90*,78*,0.2,0.1
Cc1cc(S(=O)(=O)NCC(C)C)ccc1OCC(=O)NCC1CCCO1 (stereo not given),·,-3,·,·,·,·
O=C(NCCOc1cccc(Oc2ccccc2)c1)c1cc(-n2cnnc2)ccc1Cl,·,0,56*,69*,0.3,0.4
N#Cc1nc(-c2ccco2)oc1NCc1ccc(F)cc1,4,2,82*,31,0.7,0.2
Cc1cc(N2C(=O)C3CC=CC(C)C3C2=O)no1 (stereo not given),-2,-1,·,·,·,·
CC(C)Cn1c(-c2ccccc2F)n[nH]c1=S,7,0,46,81*,0.2,0.5
CCc1ccc(OCC(=O)NCCOc2ccccc2)cc1,13,0,50*,30,0.7,0.5
O=C1c2cccnc2C(=O)N1Cc1ccccc1,0,-3,·,·,·,·
COCCCn1c(SCC(=O)N2CC(=O)Nc3ccccc32)nnc1-c1ccoc1C,4,-1,14,5,1,0.9
O=C(Nn1cnnc1)C1Cc2ccccc2CN1S(=O)(=O)c1ccc(F)cc1 (stereo not given),-8,-1,17,37,0.6,0.8
CCC(=O)c1cc2c(C)cc(=O)oc2c(C)c1OC(=O)C(C)C,·,-2,·,·,·,·
Cc1ccc(NC(=S)NC(=O)c2c(-c3ccccc3Cl)noc2C)cc1,·,2,29,35,0.7,0.7
CSc1nc2sc3c(c2c2nnnn12)CCCC3,10,0,22,10,0.9,0.8
CC(C)N(Cc1nc(-c2ccc(Cl)cc2)no1)C(=O)c1cccs1,23,-4,89*,78*,0.2,0.1
SMILES,MRP reversal,MRP1 act,CYP2C9 inhib,CYP2C19 inhib,CYP2C19 act,CYP2C9 activ
CCS(=O)(=O)N1Cc2ccccc2CC1C(=O)OCC(=O)Nc1ccc(C)cc1 (stereo not given),·,0,46,75*,0.3,0.5
CC(=O)c1cc(-c2nc3ccccc3n2C)n(C)c1,-1,-2,73*,56*,0.4,0.3
Cc1cc(C)n(CC(O)Cn2ccc3ccccc32)n1 (stereo not given),2,-1,41,72*,0.3,0.6
COc1cc(C)nc(OCCNS(=O)(=O)c2cc(C)ccc2C)n1,-1,-1,-87,82*,0.2,1.9
COc1ccc(CNC(=O)CN(C2CCCCC2)S(C)(=O)=O)cc1,·,-1,·,·,·,·
COCCn1c(SCc2c(F)cccc2Cl)nc2c1c(=O)[nH]c(=O)n2C,-8,-2,23,46,0.5,0.8
